Data published in PubChem BioAssay (EPA / NIEHS).
The source made the active and inactive calls. How the source made its calls: active means hit-call score of the fitted dose curve at least 0.9, where 1 is the maximum; inactive means score below 0.9.

Tests used:
[1] = BSK_BE3C_SRB: Viability Assessment in the BioMAP Diversity Plus: BE3C Assay (AID 2283028); conditions: primary human bronchial epithelial cells;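 on AC50: fitted both ways so AC50 may mark signal gain or loss versus DMSO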
In short: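 Cytotoxicity read-out: SRB (0.1%) staining of TCA-fixed (10%) human lung bronchial epithelial cells, absorbance 560 nm, 24 h post-dosing. Curves fitted both directions relative to DMSO.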

[2] = read-out: Thrombomodulin, THBD (gene 7056); test: BSK_3C_Thrombomodulin: BioMAP Diversity Plus: 3C Assay for Thrombomodulin Biomarker Activity (AID 2283029); conditions: primary human endothelial cells (HUVEC); actives raise or lower the signal
In short: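 Human umbilical vein endothelial cells were exposed to chemicals for 24 h; cell-surface thrombomodulin quantified by ELISA, with bidirectional fitting against DMSO baseline.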

[3] = read-out: Vascular endothelial growth factor receptor 2 (Homo sapiens) (UniProt P35968); test: BSK_4H_VEGFRII: BioMAP Diversity Plus: 4H Assay for Vascular endothelial growth factor receptor 2 (VEGFR2) Biomarker Activity (AID 2283031); conditions: primary human endothelial cells (HUVEC); actives raise or lower the signal;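 on AC50: cell-surface VEGFR2 protein level quantified by ELISA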
In short: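 Measured by ELISA after 24 h of compound treatment: VEGFR2 on primary human umbilical vein endothelial cells, fitted in both directions relative to DMSO. Parallel cultures received SRB staining (560 nm) for overt cytotoxicity.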

[4] = read-out: Human Leukocyte Antigen - DR isotype (HLADR), HLA-DRA (gene 3122); test: BSK_BE3C_HLADR: BioMAP Diversity Plus: BE3C Assay for Human Leukocyte Antigen - DR isotype (HLADR) Biomarker Activity (AID 2283032); conditions: primary human bronchial epithelial cells; actives raise or lower the signal
In short: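 Human primary bronchial epithelial cells (BE3C system) exposed to compound for 24 hours; cell-surface HLA-DR measured by ELISA, fitted bidirectionally relative to DMSO. Total protein by SRB in parallel cultures tracked cytotoxicity.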

[5] = read-out: Vascular cell adhesion molecule 1 (VCAM1), VCAM1 (gene 7412); test: BSK_4H_VCAM1: BioMAP Diversity Plus: 4H Assay for Vascular cell adhesion molecule 1 (VCAM1) Biomarker Activity (AID 2283033); conditions: primary human endothelial cells (HUVEC); actives raise or lower the signal
In short: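 Primary human umbilical vein endothelial cells, 4H stimulation system, treated for 24 h; cell-surface VCAM-1 quantified by ELISA. Bidirectional fitting against DMSO; cytotoxicity tracked by SRB total-protein staining in parallel cultures.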

[6] = read-out: Interferon-gamma inducible Protein 10 (IP10), CXCL10 (gene 3627); test: BSK_BE3C_IP10: BioMAP Diversity Plus: BE3C Assay for Interferon-gamma inducible Protein 10 (IP10) Biomarker Activity (AID 2283034); conditions: primary human bronchial epithelial cells; actives raise or lower the signal
In short: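 Primary human bronchial epithelial cells, with IP-10 measured by ELISA 24 hours after chemical dosing. Bidirectional fit against DMSO; cytotoxicity checked by SRB total protein staining in parallel cultures.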

[7] = read-out: Monokine induced gamma interferon (MIG), CXCL9 (gene 4283); test: BSK_BE3C_MIG: BioMAP Diversity Plus: BE3C Assay for Monokine induced gamma interferon (MIG) Biomarker Activity (AID 2283035); conditions: primary human bronchial epithelial cells; actives raise or lower the signal
In short: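 ELISA read-out of MIG in human lung bronchial epithelial primary cultures, 24 h post-dosing. Bidirectional curve fit vs DMSO baseline.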

[8] = read-out: Transforming growth factor beta 1 (TGFb1), TGFB1 (gene 7040); test: BSK_BE3C_TGFb1: BioMAP Diversity Plus: BE3C Assay for Transforming growth factor beta 1 (TGFb1) Biomarker Activity (AID 2283036); conditions: primary human bronchial epithelial cells; actives raise or lower the signal
In short: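 Primary human bronchial epithelial cells dosed with chemical; TGF-b1 measured by ELISA 24 h after dosing. Bidirectional curve fitting against DMSO negative control; SRB total-protein staining in parallel cultures gauged cytotoxicity.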

[9] = read-out: Plasminogen activator inhibitor-1 (PAI1), SERPINE1 (gene 5054); test: BSK_BE3C_PAI1: BioMAP Diversity Plus: BE3C Assay for Plasminogen activator inhibitor-1 (PAI1) Biomarker Activity (AID 2283037); conditions: primary human bronchial epithelial cells; actives raise or lower the signal
In short: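 Primary human bronchial epithelial cells (BE3C system) exposed 24 h; PAI-1 quantified by ELISA. Parallel sulforhodamine B staining of total protein flags cytotoxicity. Bidirectional fit versus DMSO.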

[10] = read-out: urokinase plasminogen activator (uPA), PLAU (gene 5328); test: BSK_BE3C_uPA: BioMAP Diversity Plus: BE3C Assay for urokinase plasminogen activator (uPA) Biomarker Activity (AID 2283038); conditions: primary human bronchial epithelial cells; actives raise or lower the signal
In short: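 ELISA for uPA on human primary bronchial epithelial cultures 24 h post-treatment, gain or loss against DMSO. Parallel SRB staining (0.1% after 10% TCA fixation, 560 nm) assessed overt cytotoxicity.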

[11] = read-out: Urokinase-type plasminogen activator receptor (uPAR), PLAUR (gene 5329); test: BSK_BE3C_uPAR: BioMAP Diversity Plus: BE3C Assay for Urokinase-type plasminogen activator receptor (uPAR) Biomarker Activity (AID 2283039); conditions: primary human bronchial epithelial cells; actives raise or lower the signal
In short: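 Primary human bronchial epithelial cells dosed for 24 h; uPAR quantified by ELISA with bidirectional fitting against DMSO. Overt cytotoxicity assessed in parallel cultures by SRB total-protein staining (0.1% SRB, 560 nm).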

[12] = read-out: Interleukin-6 (IL6), IL6 (gene 3569); test: BSK_CASM3C_IL6: BioMAP Diversity Plus: CASM3C Assay for Interleukin-6 (IL6) Biomarker Activity for (AID 2283040); conditions: primary human coronary artery smooth muscle cells; actives raise or lower the signal
[13] = read-out: Interleukin-8 (IL8), CXCL8 (gene 3576); test: BSK_CASM3C_IL8: BioMAP Diversity Plus: CASM3C Assay for Interleukin-8 (IL8) Biomarker Activity (AID 2283042); conditions: primary human coronary artery smooth muscle cells; actives raise or lower the signal;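 further: IL-8 protein level quantified by ELISA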
[14] = read-out: Human Leukocyte Antigen - DR isotype (HLADR), HLA-DRA (gene 3122); test: BSK_CASM3C_HLADR: BioMAP Diversity Plus: CASM3C Assay for Human Leukocyte Antigen - DR isotype (HLADR) Biomarker Activity (AID 2283043); conditions: primary human coronary artery smooth muscle cells; actives raise or lower the signal;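 further: cell-surface HLA-DR protein level quantified by ELISA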
[15] = read-out: Macrophage colony-stimulating factor (MCSF), CSF1 (gene 1435); test: BSK_CASM3C_MCSF: BioMAP Diversity Plus: CASM3C Assay for Macrophage colony-stimulating factor (MCSF) Biomarker Activity (AID 2283044); conditions: primary human coronary artery smooth muscle cells; actives raise or lower the signal;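 further: M-CSF protein amount quantified by ELISA after 24 h exposure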
[16] = read-out: Low-density lipoprotein receptor (LDLR), LDLR (gene 3949); test: BSK_CASM3C_LDLR: BioMAP Diversity Plus: CASM3C Assay for Low-density lipoprotein receptor (LDLR) Biomarker Activity (AID 2283045); conditions: primary human coronary artery smooth muscle cells; actives raise or lower the signal;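 further: LDLR protein level on the cell surface quantified by ELISA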
[17] = read-out: Monocyte Chemoattractant Protein-1 (MCP1), CCL2 (gene 6347); test: BSK_CASM3C_MCP1: BioMAP Diversity Plus: CASM3C Assay for Monocyte Chemoattractant Protein-1 (MCP1) Biomarker Activity (AID 2283046); conditions: primary human coronary artery smooth muscle cells; actives raise or lower the signal;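 further: MCP-1 level quantified by ELISA 24 h after dosing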
[18] = BSK_CASM3C_Proliferation: Cell Proliferation Assessment in the BioMAP Diversity Plus: CASM3C Assay (AID 2283047); conditions: primary human coronary artery smooth muscle cells;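 further: sulforhodamine B total protein stain as relative cell number at 560 nm; sub-confluent cells exposed 48 h before staining; fitted both ways against DMSO so gain or loss of cell number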
[19] = read-out: Tissue plasminogen activator (tPA), PLAT (gene 5327); test: BSK_BE3C_tPA: BioMAP Diversity Plus: BE3C Assay for Tissue plasminogen activator (tPA) Biomarker Activity (AID 2283041); conditions: primary human bronchial epithelial cells; actives raise or lower the signal;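 further: tPA level quantified by ELISA one day after compound addition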
In short: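 Primary human bronchial epithelial cells in the BE3C system, exposed to compound for 24 h. tPA was quantified by ELISA; DMSO served as baseline, with gain or loss of signal fitted. Cytotoxicity checked in parallel cultures by SRB total-protein staining.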

Measured: AC50

N#CN=C1SCCN1Cc1ccc(Cl)nc1
not listed: [19]
inactive: all other assays above

CCN(CC)C(=O)C(C)Oc1cccc2ccccc12 (configuration not stated)
active: [18] 0.531 µM
inactive: all other assays above

COC(=O)NC(=S)Nc1ccccc1NC(=S)NC(=O)OC
active: [2] 10.8 µM | [5] 0.312 µM | [11] 1.46 µM
not listed: [4]
inactive: all other assays above

Cc1ccc(N=CN(C)C=Nc2ccc(C)cc2C)c(C)c1
inactive: [11] | [13] | [14] | [16] | [17]
active: [1] 28.2 µM | [2] 20 µM | [3] 26 µM | [4] 26.7 µM | [5] 29.5 µM | [6] 30.5 µM | [7] 33.3 µM | [8] 34.1 µM | [9] 30.7 µM | [10] 35.4 µM | [12] 30.9 µM | [15] 29.6 µM | [18] 30.4 µM

CCOc1nc(C(Cl)(Cl)Cl)ns1
not listed: [3] | [19]
inactive: all other assays above

Nc1cnn(-c2ccccc2)c(=O)c1Cl
not listed: [19]
inactive: all other assays above

O=P(O)(O)CCCl
not listed: [4] | [19]
inactive: all other assays above

Nc1c(Cl)c(Cl)nc(C(=O)O)c1Cl
not listed: [4] | [19]
inactive: all other assays above
